# Source: PubChem BioAssay (EPA / NIEHS)
# Where “and” joins values, the source holds several entries; their conditions need not be identical. Equal entries are not always repeated. Records with an inconclusive call do not appear. Where a structure was tested more than once in an assay, its records may differ in their call. Calls of active or inactive are those of the source. The calls were made as follows: active = hit-call score of the fitted dose curve at least 0.9, where 1 is the maximum; inconclusive = response in the unintended direction; inactive = score below 0.9.
# Columns and labels:
# [1] = target: Cellular tumor antigen p53 (Homo sapiens) (UniProt P04637); experiment: TOX21_p53_BLA_p5_ratio: Tox21 HCT-116 p53 Agonism Beta-lactamase Assay, Ratio, Phase 5 (AID 2283599)
# Summary of the method: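 HCT-116 cells carrying a p53-inducible beta-lactamase reporter were seeded at 4000 cells/well and dosed after 5 h with compound in DMSO (217-fold dilution). After 16 h at 37C, CCF4-AM substrate was added for 2 h, and the 460/530 nm emission ratio was scored as gain-of-signal versus DMSO.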
# [2] = TOX21_p53_BLA_p5_viability: Viability Assessment in the Tox21 HCT-116 p53 Agonism Beta-lactamase Assay, Phase 5 (AID 2283600)
# Summary of the method: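 HCT-116 p53 beta-lactamase reporter cells, 4000/well, were exposed to compound (pin transfer, 217-fold dilution) for 16 hours at 37C. Cellular ATP was read by CellTiter-Glo luminescence after 30 min at room temperature.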
# [3] = Tanguay_ZF_120hpf_MORT_legacy: (Legacy) Oregon State University Tanguay Lab 120 Hour Post-fertilization zebrafish Assay for Mortality (AID 2283633);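 as to AC50: fitted as increase in binary mortality versus DMSO negative control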
# Summary of the method: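 Dechorionated Tropical 5D wild-type zebrafish embryos, one per well from 6 hpf, static exposure in 0.64% DMSO at 28C until 120 hpf. Mortality scored as binary by brightfield microscopy at 24 and 120 hpf.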
# [4] = Tanguay_ZF_120hpf_YSE_legacy: (Legacy) Oregon State University Tanguay Lab 120 Hour Post-fertilization zebrafish Assay for Yolk Sac Edema (AID 2283634);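 as to AC50: actives raise the incidence of yolk sac edema above the DMSO baseline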
# Summary of the method: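 Dechorionated Tropical 5D wild-type zebrafish embryos were exposed statically, one per well, from 6 to 120 hpf at 28C in 0.64% DMSO. Yolk sac edema was scored present/absent by brightfield at 120 hpf, and dead embryos were excluded.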
# [5] = Tanguay_ZF_120hpf_AXIS_legacy: (Legacy) Oregon State University Tanguay Lab 120 Hour Post-fertilization zebrafish Assay for Body Axis Malformation (AID 2283635)
# Summary of the method: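 Dechorionated wild-type Tropical 5D zebrafish embryos, one per well, statically exposed from 6 hpf to 120 hpf at 28C in 0.64% DMSO final. Body axis malformation scored present/absent by brightfield microscopy at 120 hpf; dead embryos excluded.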
# [6] = Tanguay_ZF_120hpf_OTIC_legacy: (Legacy) Oregon State University Tanguay Lab 120 Hour Post-fertilization zebrafish Assay for Otic Vesicle Malformation (AID 2283639)
# Summary of the method: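 Tropical 5D wild-type zebrafish embryos were exposed statically in sealed, foil-covered plates at 28C until 120 hpf, with 0.64% (vol/vol) DMSO final. Otic vesicle malformation was scored present/absent by brightfield microscopy, with DMSO as baseline.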
# [7] = Tanguay_ZF_120hpf_EYE_legacy: (Legacy) Oregon State University Tanguay Lab 120 Hour Post-fertilization zebrafish Assay for Eye Malformation (AID 2283636);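 also: binary presence or absence of eye malformation scored by brightfield in 120 hpf larvae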
# Summary of the method: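 Dechorionated wild-type Tropical 5D zebrafish embryos were exposed statically from 6 hpf, one per well, to 120 hpf at 28C in sealed, foil-covered plates with 0.64% DMSO. Eye malformation was scored present/absent by brightfield microscopy against DMSO controls.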
# [8] = Tanguay_ZF_120hpf_SNOU_legacy: (Legacy) Oregon State University Tanguay Lab 120 Hour Post-fertilization zebrafish Assay for Snout Malformation (AID 2283637)
# Summary of the method: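 Tropical 5D wild-type zebrafish embryos, dechorionated with pronase at 4 hpf, were exposed singly from 6 hpf to 120 hpf statically at 28C in 0.64% DMSO. Snout malformation was scored present/absent by brightfield microscopy, fitted against DMSO.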
# [9] = target: Cellular tumor antigen p53 (Homo sapiens) (UniProt P04637); experiment: TOX21_p53_BLA_p4_ratio: Tox21 HCT-116 p53 Agonism Beta-lactamase Assay, Ratio, Phase 4 (AID 2283601)
# Summary of the method: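 HCT116 cells carrying an inducible beta-lactamase reporter were plated at 4000 cells/well, rested 5 h, then exposed to compounds in DMSO (217-fold dilution) for 16 h at 37C. CCF4-AM substrate was loaded 2 h at room temperature; 460/530 nm emission ratio scored gain-of-signal versus DMSO.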
# [10] = Tanguay_ZF_120hpf_JAW_legacy: (Legacy) Oregon State University Tanguay Lab 120 Hour Post-fertilization zebrafish Assay for Jaw Malformation (AID 2283638)
# Summary of the method: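 Dechorionated Tropical 5D wild-type zebrafish embryos, one per well, exposed statically from 6 hpf to 120 hpf at 28C in 0.64% DMSO. Jaw malformation was scored by brightfield microscopy as present or absent. It was not scored in dead embryos.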
# Chain of Cellular tumor antigen p53 (Homo sapiens) (P04637 whole entry, looked up): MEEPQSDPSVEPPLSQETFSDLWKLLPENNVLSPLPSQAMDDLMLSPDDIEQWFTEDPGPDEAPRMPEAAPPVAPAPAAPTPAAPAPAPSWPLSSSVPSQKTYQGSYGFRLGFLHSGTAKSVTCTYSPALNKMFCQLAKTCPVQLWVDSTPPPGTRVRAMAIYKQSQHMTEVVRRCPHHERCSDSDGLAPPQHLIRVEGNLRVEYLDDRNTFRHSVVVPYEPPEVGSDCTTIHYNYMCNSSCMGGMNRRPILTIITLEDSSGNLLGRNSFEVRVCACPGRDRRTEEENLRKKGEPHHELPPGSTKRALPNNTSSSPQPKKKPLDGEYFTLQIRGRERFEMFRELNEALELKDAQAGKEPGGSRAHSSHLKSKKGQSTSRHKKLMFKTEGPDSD
Structure (SMILES),outcome [1],outcome [2],outcome [3],outcome [4],outcome [5],outcome [6],outcome [7],outcome [8],AC50 [1],outcome [9],AC50 [9],AC50 [2],outcome [10],AC50 [3],AC50 [4]
C1CCC(SSC2CCCCC2)CC1,inactive,inactive,inactive,inactive,inactive,inactive,,,,,,,,,
CC(=O)C(C)=CC1C(C)=CCCC1(C)C (stereo unspecified),inactive,inactive,inactive,,inactive,inactive,inactive,inactive,,,,,,,
O=[N+]([O-])C(CO)(CO)CO,inactive,inactive,inactive,inactive,inactive,inactive,inactive,inactive,,,,,,,
CC1=C(/C=C/C(C)=C/C=C/C(C)=C/CO)C(C)(C)CCC1,inactive,inactive,inactive,inactive,inactive,inactive,inactive,inactive,86.4 µM (active),,,,,,
NCCO,inactive,,inactive,inactive,inactive,,inactive,inactive,,inactive,,,,,
COc1cccc2c1C(=O)c1c(O)c3c(c(O)c1C2=O)C[C@@](O)(C(=O)CO)C[C@@H]3O[C@H]1C[C@H](N)[C@H](O)[C@H](C)O1,,,,,,,,,238 nM (active) and 422 nM (active),,211 nM (active) and 437 nM (active),,,,
CCCCC(CC)COC(=O)CC(C(=O)OCC(CC)CCCC)S(=O)(=O)O (stereo unspecified),,,inactive,inactive,inactive,inactive,inactive,inactive,79.2 µM (active) [middle of 4 runs],,79.2 µM (active) [middle of 4 runs],62.1 µM (active) [middle of 4 runs],,,
CC(=O)OC/C=C(\C)CCC=C(C)C,inactive,inactive,inactive,inactive,inactive,,inactive,inactive,,,,,,,
Cc1c(C(=O)O)c(O)cc2c1C(=O)c1c(O)c([C@@H]3O[C@H](CO)[C@@H](O)[C@H](O)[C@H]3O)c(O)c(O)c1C2=O,inactive,inactive,inactive,inactive,inactive,,inactive,inactive,,inactive,,,inactive,,
CCOC(=O)CCC(=O)OCC,inactive,inactive,inactive,inactive,inactive,inactive,inactive,inactive,,,,,,,
Cc1ccc(Cl)cc1,inactive,inactive,inactive,inactive,inactive,inactive,inactive,inactive,,inactive,,,,,
CNCc1cc(F)ccc1Oc1ccc(Cl)c(Cl)c1,inactive,inactive,inactive,inactive,inactive,inactive,,inactive,,,,,inactive,,
Cc1ccc(C)c(C)c1,inactive,inactive,inactive,inactive,inactive,inactive,inactive,,,,,,inactive,,
Cc1ccc(C(C)C)c(O)c1,inactive,,inactive,inactive,inactive,inactive,inactive,inactive,73.2 µM (active),,,,,,
COc1cc(/C=C/C(=O)CC(=O)/C=C/c2ccc(O)c(OC)c2)ccc1O,,,,,,,,,14 µM (active) and 39.4 µM (active) and 7.67 µM (active),,14 µM (active) and 36.5 µM (active) and 7.12 µM (active),,,,
C=CCOC(=O)c1ccccc1C(=O)OCC=C,inactive,inactive,,,inactive,inactive,inactive,inactive,,,,,,13.9 µM (active),30.9 µM (active)
CCCCCCCCCCO,inactive,inactive,inactive,inactive,inactive,inactive,inactive,inactive,,inactive,,,inactive,,
CC(=O)Oc1ccccc1C(=O)O,inactive,inactive,inactive,inactive,inactive,,,inactive,,,,,,,
C=CCc1ccc(O)c(OC)c1,inactive,inactive,inactive,inactive,inactive,inactive,inactive,inactive,,inactive,,,inactive,,
CC=Cc1ccc(O)c(OC)c1,inactive,inactive,inactive,inactive,inactive,inactive,inactive,,,,,,inactive,,
Nc1ccccc1N,inactive,inactive,inactive,,inactive,inactive,inactive,inactive,,,,,,,46.3 µM (active)
NS(=O)(=O)c1cc2c(cc1Cl)NCNS2(=O)=O,inactive,inactive,inactive,inactive,inactive,inactive,inactive,inactive,,inactive,,,,,
